USP30 block: blocks human USP30 ubiquitin-rhodamine cleavage; inhibition, % at 25 µM; 47,000 tested, 5.3% active; purified USP30, Ub-rhodamine cleavage fluorescence
Target sequence (Q70CQ3 whole entry, looked up): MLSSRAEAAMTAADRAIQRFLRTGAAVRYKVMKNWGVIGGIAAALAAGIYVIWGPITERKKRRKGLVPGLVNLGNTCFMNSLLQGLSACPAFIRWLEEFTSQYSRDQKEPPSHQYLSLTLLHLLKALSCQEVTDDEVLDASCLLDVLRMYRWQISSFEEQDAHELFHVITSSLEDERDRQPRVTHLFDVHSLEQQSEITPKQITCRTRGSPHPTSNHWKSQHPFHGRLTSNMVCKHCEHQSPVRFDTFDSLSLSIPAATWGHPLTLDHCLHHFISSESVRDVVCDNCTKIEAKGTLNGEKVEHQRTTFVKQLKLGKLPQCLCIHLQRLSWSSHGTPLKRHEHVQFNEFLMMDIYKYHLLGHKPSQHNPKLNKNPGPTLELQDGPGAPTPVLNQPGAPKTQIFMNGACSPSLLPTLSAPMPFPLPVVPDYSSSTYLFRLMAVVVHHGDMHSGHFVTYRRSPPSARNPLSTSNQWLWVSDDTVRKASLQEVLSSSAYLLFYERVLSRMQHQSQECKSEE
OTUD3 inh: blocks human OTUD3 ubiquitin-rhodamine cleavage; 47,000 tested, 0.7% active; inhibition, % at 25 µM; purified OTUD3, Ub-rhodamine fluorescence, 2 h
USP28 inh: inhibitors of human USP28 deubiquitinase; Q96RU2; purified USP28, Ub-rhodamine cleavage fluorescence, 30 min; inhibition, % at 25 µM; 47,000 tested, 3% active
USP17 inh: human USP17-like deubiquitinase inhibition | A8MUK1 | purified USP17, Ub-rhodamine cleavage fluorescence, 3 h | inhibition, % at 50 µM | 47,000 tested, 6.5% active
An asterisk follows results filed as active. The list is not random: actives were taken first. Their share in the collection is about 11%. No stated cut-off is given here; in the data, active means inhibition above about 30%; inactive means the rest.

What do the screens show for `Cc1ccc(CS(=O)Cc2ccc(C(=O)NCc3ccc4c(c3)OCO4)o2)cc1` (centres undefined)?
USP30 block: -4; OTUD3 inh: 1; USP28 inh: -1; USP17 inh: -13

What do the screens show for `O=C(COc1ccc2c(-c3ccccc3)cc(=O)oc2c1)Nc1cccnc1`?
USP30 block: 68*; OTUD3 inh: 14; USP28 inh: 19; USP17 inh: 20

How did Cc1cc(C)n2nc(C(=O)Nc3ccccc3Oc3ccccc3)nc2n1 do in these assays?
USP30 block: 22; OTUD3 inh: 1; USP28 inh: 9; USP17 inh: 2

What do the screens show for `COc1cccc(NC(=O)Cn2c(COc3ccccc3)nc3ccccc32)c1`?
USP30 block: 27; OTUD3 inh: 0; USP28 inh: 2; USP17 inh: 63*

How did Cc1cc(N(C)C)cc(C2CN(C(=O)c3ccn[nH]3)CCO2)n1 (centres undefined) do in these assays?
USP30 block: 21; OTUD3 inh: 10; USP28 inh: 4; USP17 inh: 15

Results for Cc1cc(C(=O)CN2CCN(Cc3ccc4c(c3)OCO4)CC2)c(C)n1-c1ccc2c(c1)OCO2 ?
USP30 block: -16; OTUD3 inh: 6; USP28 inh: 18; USP17 inh: 55*

How did Cc1cccc(CSCCNC(=O)CN2C(=O)c3cccc4cccc2c34)c1 do in these assays?
USP30 block: 23; OTUD3 inh: -5; USP28 inh: 4; USP17 inh: 41*

Results for Cc1ccc(SCCC(=O)c2cccs2)cc1 ?
USP30 block: 27; OTUD3 inh: 21; USP28 inh: 24; USP17 inh: 23

How did CCN(CC)c1ccc2nnc(CCC(=O)NCCC3=CCCCC3)n2n1 do in these assays?
USP30 block: -11; OTUD3 inh: -10; USP28 inh: 1; USP17 inh: -7

Results for COC1=CC(=O)c2c(O)c(C)c(CC(C)=O)c(O)c2C1=O ?
USP30 block: -98; OTUD3 inh: -22; USP28 inh: 0; USP17 inh: 64*

Results for COc1ccccc1NC(=O)CN1CN(c2ccc(F)cc2)c2ncccc2S1(=O)=O ?
USP30 block: -20; OTUD3 inh: -17; USP28 inh: -10; USP17 inh: -3

What do the screens show for `O=C(Cn1c(=O)n(-c2ccccc2)c2ncccc21)NCc1ccccc1`?
USP30 block: -12; OTUD3 inh: -2; USP28 inh: 0; USP17 inh: 23

How did Cn1c(SCC(=O)NCc2ccccc2)nnc1-c1cc2ccccc2o1 do in these assays?
USP30 block: -22; OTUD3 inh: 11; USP28 inh: 0; USP17 inh: 18

What do the screens show for `CC(C)C(Nc1ccc(C(F)(F)F)cc1Cl)C(=O)Nc1nc2ccccc2[nH]1` (centres undefined)?
USP30 block: 37*; OTUD3 inh: 12; USP28 inh: 24; USP17 inh: 40*

Results for COc1ccc(Cl)cc1C(=O)Nc1cc(C)cc(C)n1 ?
USP30 block: 9; OTUD3 inh: -9; USP28 inh: -15; USP17 inh: 46*

Results for CCc1cc(=O)n(CC(=O)Nc2ccc(F)c(F)c2)c(N2CCOCC2)n1 ?
USP30 block: -1; OTUD3 inh: 9; USP28 inh: 5; USP17 inh: 5

Results for CCc1ccccc1NC(=O)CN1C(=O)C2CCCC2=Nc2ccccc21 (centres undefined) ?
USP30 block: 10; OTUD3 inh: 6; USP28 inh: 5; USP17 inh: 7

What do the screens show for `N#Cc1c(-c2ccc(Cl)cc2)ccn2nc(-c3ccco3)nc12`?
USP30 block: inactive; OTUD3 inh: -136; USP28 inh: -191; USP17 inh: -8

How did COc1ccc(N(CC(=O)Nc2ccc(OC)c(OC)c2)S(=O)(=O)c2c(C)nn(C)c2C)cc1 do in these assays?
USP30 block: 41*; OTUD3 inh: 1; USP28 inh: 4; USP17 inh: 23

How did Cc1nc(-c2noc(-c3ccncc3)n2)cn1CC(=O)N1CCN(c2ccc(F)cc2)CC1 do in these assays?
USP30 block: 62*; OTUD3 inh: 3; USP28 inh: 1; USP17 inh: 0

Results for COCCCNC(=O)Cn1c(=O)n(Cc2ccc(C(=O)NCc3ccccc3OC)cc2)c(=O)c2ccccc21 ?
USP30 block: 53*; OTUD3 inh: 24; USP28 inh: 27; USP17 inh: 13

What do the screens show for `COc1ccc(-c2nc3n(n2)C(CC(=O)Nc2cccc4ccccc24)C(=O)N3)cc1` (centres undefined)?
USP30 block: 52*; OTUD3 inh: 19; USP28 inh: 27; USP17 inh: 25

What do the screens show for `Cc1nc2c(c(=O)c3ccccc3n2C)c(=O)n1Cc1ccco1`?
USP30 block: -32; OTUD3 inh: 15; USP28 inh: 15; USP17 inh: 12

Results for N#Cc1cccc(NC(=O)Cn2cccc2-c2nc(-c3ccccc3)no2)c1 ?
USP30 block: 13; OTUD3 inh: 18; USP28 inh: 17; USP17 inh: 31*

How did CCC(=O)Nc1cccnc1-c1ccc(C(=O)Nc2cccc(OC)c2)cc1 do in these assays?
USP30 block: 0; OTUD3 inh: 0; USP28 inh: 57*; USP17 inh: -8

Results for COc1cc(NC(=O)c2cc(CN3CCOCC3)on2)cc(OC)c1 ?
USP30 block: 3; OTUD3 inh: 3; USP28 inh: 54*; USP17 inh: 0

How did O=C(Nc1ccccc1Cl)c1ncoc1-c1cccs1 do in these assays?
USP30 block: 3; OTUD3 inh: -7; USP28 inh: 0; USP17 inh: -12

How did COc1ccc2[nH]c3c(=O)n(CCN4CCCC4)cnc3c2c1 do in these assays?
USP30 block: -5; OTUD3 inh: 0; USP28 inh: -5; USP17 inh: -5

What do the screens show for `N#Cc1c(SCCO)nc(N2CCCC2)c2c1CCCC2`?
USP30 block: 4; OTUD3 inh: -6; USP28 inh: 62*; USP17 inh: 7

Results for O=C(Cc1ccccc1[N+](=O)[O-])Nc1cnn(Cc2ccc(F)cc2)c1 ?
USP30 block: 32*; OTUD3 inh: 1; USP28 inh: -9; USP17 inh: -28

What do the screens show for `O=C(NNS(=O)(=O)c1ccc(F)cc1)C1CCN(S(=O)(=O)c2ccccc2)CC1`?
USP30 block: 17; OTUD3 inh: 7; USP28 inh: 31*; USP17 inh: 7

How did Cc1nc(-c2ccc(-c3noc(-c4ccnn4C)n3)cc2)cs1 do in these assays?
USP30 block: 40*; OTUD3 inh: -5; USP28 inh: 0; USP17 inh: 33*

How did CCN1CCc2nc(NC(=O)COc3c(Cl)cccc3Cl)sc2C1 do in these assays?
USP30 block: -3; OTUD3 inh: 3; USP28 inh: 12; USP17 inh: 37*

How did COc1ncc(CN2C[C@@H]3C[C@@H](O)CN3C[C@H]2Cc2ccccc2)cn1 do in these assays?
USP30 block: -72; OTUD3 inh: -11; USP28 inh: -19; USP17 inh: -17

Compound activity from PubChem BioAssay.
